# Compound activity from PubChem BioAssay.
# In the library only some 5.1% were active in any assay of this set; here they are far more common.
# TMEM16A act: mouse TMEM16A channel activation, primary screen | HEK293 TMEM16A/YFP-H148Q/I152L, iodide quench fluorescence; hits give low values | B-score at 10 µM | actives 0.3% (n = 340,000);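 active = fluorescence-ratio B-score plate-corrected deviation score at least 3 library SD below zero, with starting fluorescence score within 5 deviations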;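 also: channel opened by trigger with iodide after compound preincubation; score built on the fluorescence ratio of max minus min over baseline; more negative score means more quench and so TMEM16A activation or potentiation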
# Target sequence (Q8BHY3 whole entry, looked up): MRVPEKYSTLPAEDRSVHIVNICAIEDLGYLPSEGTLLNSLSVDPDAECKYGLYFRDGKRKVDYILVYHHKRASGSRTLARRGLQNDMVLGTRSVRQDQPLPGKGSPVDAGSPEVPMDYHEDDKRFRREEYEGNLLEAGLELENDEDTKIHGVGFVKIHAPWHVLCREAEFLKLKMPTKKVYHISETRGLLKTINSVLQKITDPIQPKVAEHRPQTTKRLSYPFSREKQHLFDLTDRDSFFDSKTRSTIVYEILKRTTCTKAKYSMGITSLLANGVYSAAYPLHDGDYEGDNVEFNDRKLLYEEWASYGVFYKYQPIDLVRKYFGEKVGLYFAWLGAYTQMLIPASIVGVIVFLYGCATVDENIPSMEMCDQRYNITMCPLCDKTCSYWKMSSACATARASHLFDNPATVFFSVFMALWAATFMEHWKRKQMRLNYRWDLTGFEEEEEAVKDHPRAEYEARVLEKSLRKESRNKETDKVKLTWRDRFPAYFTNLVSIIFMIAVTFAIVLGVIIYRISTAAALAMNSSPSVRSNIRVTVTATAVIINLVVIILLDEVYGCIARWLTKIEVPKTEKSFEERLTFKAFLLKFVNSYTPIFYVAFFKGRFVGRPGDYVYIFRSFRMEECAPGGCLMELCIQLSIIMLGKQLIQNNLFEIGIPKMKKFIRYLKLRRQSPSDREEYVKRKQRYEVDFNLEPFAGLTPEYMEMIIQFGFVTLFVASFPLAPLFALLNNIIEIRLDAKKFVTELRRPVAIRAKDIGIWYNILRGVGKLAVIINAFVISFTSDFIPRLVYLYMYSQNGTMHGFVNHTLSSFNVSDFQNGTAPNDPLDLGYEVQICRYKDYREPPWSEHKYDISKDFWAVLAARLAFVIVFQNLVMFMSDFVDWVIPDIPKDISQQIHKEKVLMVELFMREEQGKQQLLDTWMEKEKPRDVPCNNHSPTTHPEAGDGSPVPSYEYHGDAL
# GRIN3A LBD mod: NR3A (human) ligand-binding domain modulation | AID 1259313 | NR3A LBD differential scanning fluorimetry, Tm shift; 0% = protein alone, 100% = glycine-bound protein | actives 2.5% (n = 340,000) | Tm shift relative to glycine control, % at 25 µM;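 active = melting temperature shift of at least 10% of the positive control shift, at one fixed dose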
# ANO1 block: mouse TMEM16A channel inhibition, primary screen; Q8BHY3; HEK293 TMEM16A/YFP iodide influx fluorescence, ionomycin; normalized B-score (activity score, 25-100; higher = stronger inhibition) at 10 µM; actives 1.2% (n = 310,000);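 active = ratio plate-corrected score three or more library SD toward inhibition, starting fluorescence score within five deviations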;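 also: score derived from kinetic fluorescence span divided by baseline fluorescence per well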
# CRFR2-BP ag: agonists of human CRF-binding protein/CRF-R2 receptor complex; HEK293 CRF-R2/CRF-BP, calcium dye fluorescence (FLIPR); percent of saturating CRF peptide response; activation, % at 13.2 µM; actives 0.46% (n = 350,000); AID 588473;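 active = activation of at least 50%, plus an integration ratio under a set limit after plate pattern correction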;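 also: plate controls were neutral control wells without compound for no effect and CRF at EC100 for full effect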
# CRFBP-R2 block: blocks CRF-induced signaling of the CRF-BP/CRF-R2 complex. HEK293 CRF-R2/CRF-BP, CRF-induced calcium fluorescence. inhibition, % at 11.8 µM. actives 0.59% (n = 350,000);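 active = inhibition of the ligand-induced calcium signal above about 50% at the single tested concentration, limit read from the data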
# MPTP inh: blocks calcium-induced mitochondrial swelling | isolated mouse mitochondria, Ca2+ swelling absorbance, 30 min | inhibition, % at 10 µM | actives 1.4% (n = 360,000) | AID 602449;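 active = inhibition of 50% or more, scaled per plate between neutral and stimulator controls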;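 also: 0% = DMSO wells given calcium and 100% = 1 mM EGTA wells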
# The depositor's hits bear a star; i = inactive; x = no result given.
SMILES,TMEM16A act,GRIN3A LBD mod,ANO1 block,CRFR2-BP ag,CRFBP-R2 block,MPTP inh
CCOc1ccccc1OCc1nn2c(COc3ccccc3)nnc2s1,i,14.2*,i,0.6,-9.0,-1.8
CC1(C)Cc2c(cnn2-c2ccccc2)C(NC(=O)CCc2ccc(=O)[nH]n2)C1 (configuration not stated),i,12.6*,i,-1.5,19.3,-0.9
CC(Sc1nc2ccc(Br)cc2[nH]1)C(=O)O (configuration not stated),i,0.4,i,-1.6,8.0,-1.0
C=CCc1cccc(CNc2nc3ccccc3n2C(C)C)c1O,i,11.3*,i,-0.3,26.8,15.4
Cc1ccccc1C[n+]1cccc2ccccc21,i,12.9*,i,-1.6,0.3,-1.5
CSc1nc(Oc2ccccc2)c2sccc2n1,i,-1.2,i,-0.7,20.4,0.3
CCOc1cc(-c2nc(-c3ccccc3OC)no2)cc(OCC)c1OCC,i,11.3*,i,2.1,13.9,5.4
CCOC(=O)C1(C(=O)OCC)CCN(S(=O)(=O)c2ccccc2)CC1,i,-0.2,x,-1.5,69.3*,-0.6
CCN(CC)c1ccc(NS(=O)(=O)c2ccc(-c3ccc(=O)[nH]n3)o2)c(C)c1,i,3.7,i,-0.2,6.2,2.5
COc1ccc(NC(=O)/C=C/c2cccc(C(F)(F)F)c2)cn1,i,11.4*,i,-1.8,-13.8,1.7
CC(C)(O)C#Cc1ccc(CNC[C@H]2O[C@@H](n3cnc(C(N)=O)n3)[C@H](O)[C@@H]2O)s1,x,11.3*,x,0.0,-9.8,-1.0
COc1ccc(CNC(=O)[C@H](C)NC(=O)C2CCN(S(=O)(=O)c3ccc(F)cc3)CC2)cc1,i,2.8,i,-1.2,81.8*,-0.6
COc1ccc(NS(=O)(=O)c2ccc(O)c(NC(=O)c3cc4c(C)nn(-c5ccc(F)cc5)c4s3)c2)cc1,i,30.6*,i,93.0*,-76.6,28.7
CCn1cc2nc(SCC(=O)Nc3ccc(F)cc3F)n(Cc3ccccc3)c(=O)c2n1,i,0.2,i,-0.3,-3.3,1.8
COc1cccc(C(=O)Nc2ccc(NC(=O)c3cc4ccccc4o3)c(OC)c2)c1,i,23.3*,i,-1.3,3.9,0.5
CC1CCc2c(sc(NC(=O)/C=C/c3cccs3)c2C(=O)O)C1 (configuration not stated),i,-2.3,i,-7.3,35.8,0.4
CNC(=O)OCc1snc(-c2ccccc2)c1COC(=O)NC,x,x,x,x,x,0.1
NC1(N)OC(CN2C(=O)c3ccccc3C2=O)CS1 (configuration not stated),i,-1.1,100*,-1.0,-6.1,0.1
CCOC(=O)c1ccc(Nc2nc(C)cc(C)n2)cc1,i,0.0,i,0.7,-1.7,0.0
COc1cccc(NC(=O)c2ccc(-c3ccccc3[N+](=O)[O-])o2)c1,i,27.6*,i,0.3,6.7,-4.7
O=C(Nc1ccccc1)c1ccc(Nc2c([N+](=O)[O-])cc([N+](=O)[O-])c3ccccc23)cc1,i,10.7*,i,8.4,17.3,42.1
CC1=CC2C(C3C=CC2(C)C(=O)C3(C)O)C(C)(O)C1=O (configuration not stated),i,-2.1,x,3.9,-14.1,3.5
CC(C(=O)O)c1ccc(-c2ccccc2)c(F)c1 (configuration not stated),i,-0.8,i,-0.2,5.2,0.4
CCOc1ccc(NC(=O)COC(=O)COc2cccc3c2OC(C)(C)C3)cc1,i,0.3,i,0.9,-6.6,-0.9
CCCCOC(=O)Nc1ccc(S(=O)(=O)Nc2nc(C)cc(C)n2)cc1,i,-0.5,i,8.8,-0.1,-2.8
SMILES,TMEM16A act,GRIN3A LBD mod,ANO1 block,CRFR2-BP ag,CRFBP-R2 block,MPTP inh
Cc1ccc(CSCC(=O)Nc2cc(S(=O)(=O)N3CCOCC3)ccc2OC(C)C)cc1,i,-1.2,i,0.1,64.0*,-0.7
O=C(COC(=O)C1C2CC3OC(=O)C1C3C2)Nc1ccc(Cl)cc1 (configuration not stated),i,2.8,i,0.0,5.7,-2.5
Cn1c(CC(=O)NNC(=O)c2ccc(F)cc2Cl)nc2ccccc21,i,-2.1,x,0.0,-9.6,-2.3
CC(=O)Nc1ccc(CN2CCCC(CO)(Cc3cccc(Cl)c3)C2)cc1 (configuration not stated),i,-1.7,i,55.5*,-41.0,-0.6
Cc1noc(NS(=O)(=O)c2ccc(NC(=O)CS(=O)(=O)c3ccccc3)cc2)c1C,i,-5.4,i,-5.2,59.7*,2.2
COc1ccc2ccccc2c1/C=N/NC(=O)c1nnn(-c2nonc2N)c1C(C)C,i,12.7*,i,5.1,-16.2,2.6
CCC(C)N1C(=O)/C(=C/c2c(NCCCOC(C)C)nc3c(C)cccn3c2=O)SC1=S (configuration not stated),i,-3.2,i,59.2*,-121.9,12.2
COc1ccc(C(=O)Nc2ccccc2C(N)=O)cc1,i,5.1,i,-2.4,-10.8,-1.0
COc1ccc(C(O)(CCC(C)C)C(CN2CCOCC2)c2ccc(Cl)cc2)cc1 (configuration not stated),i,16.3*,i,2.3,-30.0,0.8
O=C(O)C(C(O)c1ccccc1)[n+]1ccccc1 (configuration not stated),-20.2*,-0.3,i,-1.5,4.5,-1.5
COc1ccc2[nH]c3c(c2c1)CCN1C(=O)C(CC(=O)NCCc2ccccn2)C[C@H](C(=O)N(C(C)C)C(C)C)[C@@]31C (some centres not stated),x,3.4,x,-4.4,69.9*,-0.7
N#Cc1cccnc1N1CCN(C(C(=O)NC2CCCC2)c2ccc(F)cc2)CC1 (configuration not stated),x,x,x,x,x,1.7
Cc1cc(C)c2nc(-c3ccccc3)ccc2c1,x,x,x,x,x,0.9
O=C(NCc1ccc(Cl)cc1)C1CCC(=O)N(C2CCCCCC2)C1 (configuration not stated),i,10.0*,i,-0.8,8.6,-1.9
CN1CCN(C(=O)c2ccc(-c3cnn(C)c3)c3ccoc23)CC1,x,x,x,x,x,0.9
O=C1C2C3C=CC(CC3)C2C(=O)N1c1cccc(Br)c1 (configuration not stated),i,5.4,i,-0.9,6.8,-0.4
CCOC(=O)c1cc(CC)sc1NC(=O)c1cc(OCC)c(OCC)c(OCC)c1,i,11.2*,i,17.6,-27.8,2.1
Cc1ccc(C(C(=O)NCCc2ccccc2)N(C(=O)c2csnn2)C2CC2)cc1 (configuration not stated),i,0.3,i,-0.7,-8.6,-0.2
CCCC(=O)Nc1c2c(nn1-c1ccc(OC)cc1)CS(=O)(=O)C2,i,-1.6,i,-1.0,10.0,0.2
C/C(=N\Nc1ccc([N+](=O)[O-])cc1)c1cc2ccccc2o1,i,27.1*,i,53.3*,-59.1,39.2
COC(=O)c1ccc(Nc2cc(C)nc3ccc(C)cc23)cc1,i,-2.2,i,0.0,-1.3,8.8
